Results taken from PubChem BioAssay AID624330 (Southern Research Specialized Biocontainment Screening …, 2012).
Out of some 340,000 compounds screened, about 2,100 (0.62%) were called active.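 How the source made its calls: active means first-screen hits whose inhibition reached a set limit at any dose in the follow-up dose series; inconclusive means inhibition above the set first-screen limit but never retested; inactive means the rest.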 Not all results are given here. Measured potencies and affinities stand elsewhere.

Molecular target: Rac GTPase-activating protein 1 (Homo sapiens) (UniProt Q9H0H5)
Assay: MgcRacGAP GTPase-activating activity inhibitors, confirmation, biochemical, ADP Hunter fluorescence, primary and confirmatory (AID 624330);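 further: fluorescence reports GDP produced by GAP-driven GTP hydrolysis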
Conditions: MgcRacGAP-stimulated Rac1 GTP hydrolysis, at 30 µM, stronger effect = higher value, GST-tagged Rac1 F28L mutant substrate

Chain of Rac GTPase-activating protein 1 (Homo sapiens) (Q9H0H5 whole entry, looked up): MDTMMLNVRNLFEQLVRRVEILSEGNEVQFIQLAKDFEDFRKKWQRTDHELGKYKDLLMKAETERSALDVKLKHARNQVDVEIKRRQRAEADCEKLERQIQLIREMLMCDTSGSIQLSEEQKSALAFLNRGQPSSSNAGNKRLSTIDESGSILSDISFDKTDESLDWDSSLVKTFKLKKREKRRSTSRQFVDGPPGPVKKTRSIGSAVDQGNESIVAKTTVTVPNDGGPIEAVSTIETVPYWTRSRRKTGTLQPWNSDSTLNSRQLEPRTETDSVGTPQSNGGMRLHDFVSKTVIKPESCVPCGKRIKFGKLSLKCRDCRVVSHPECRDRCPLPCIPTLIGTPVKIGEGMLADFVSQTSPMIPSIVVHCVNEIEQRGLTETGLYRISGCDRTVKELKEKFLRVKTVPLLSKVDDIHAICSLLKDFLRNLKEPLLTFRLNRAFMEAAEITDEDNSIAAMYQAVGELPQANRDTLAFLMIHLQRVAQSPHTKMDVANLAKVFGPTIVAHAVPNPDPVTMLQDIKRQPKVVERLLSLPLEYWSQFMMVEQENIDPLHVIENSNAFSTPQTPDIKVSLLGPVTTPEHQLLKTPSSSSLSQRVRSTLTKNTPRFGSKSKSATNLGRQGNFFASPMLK

inhibition, inactive:
Cc1cc(C)n2ncc(C(=O)NCc3ccccc3)c2n1 0.67%
COc1cc(/C=N/NC(=S)Nc2cccc(C(=O)O)c2)cc(OC)c1OC 7.41%
COc1ccc(/C=N/NC(=S)Nc2cccc(C(=O)O)c2)cc1OC -9.15%
CN(C)S(=O)(=O)c1cccc(NC(=S)N/N=C/c2cccc(O)c2)c1 2.96%
COc1cc(/C=N/NC(=S)Nc2cccc(S(=O)(=O)N(C)C)c2)cc(OC)c1O -1.97%
CCOC(=O)N1CCN(c2c(N3CCN(c4ccccc4OC)CC3)c(=O)c2=O)CC1 8.07%
O=C(COC(=O)c1ccc(Cl)c(S(=O)(=O)N2CCCCC2)c1)NCc1ccco1 5.55%
CCC(C)NS(=O)(=O)c1ccc(OCC(=O)Nc2ccc(F)cc2F)cc1 (stereo not given) 4.64%
CCCOc1ccc(/C(O)=C2/C(=O)C(=O)N(CCCn3ccnc3)C2c2ccco2)cc1 (stereo not given) 7.22%
COc1ccc(NC(=O)CN(c2cc(C)cc(C)c2)S(=O)(=O)c2c(C)n[nH]c2C)cc1 6.02%
C=CCc1cc(Cl)ccc1OCCN1CC(C)OC(C)C1 (stereo not given) 26.3%
C=CCc1ccc(OCCCCN2CC(C)OC(C)C2)c(OC)c1 (stereo not given) 16.2%
CC(=O)C1=C(O)C(=O)N(c2ccc(F)cc2)C1c1ccc(C)cc1 (stereo not given) 9.06%
COc1ccc(Br)cc1CN1CCN(S(=O)(=O)Cc2ccccc2)CC1 19.2%
COc1ccc(C(=O)C2CCCN(Cc3c[nH]c4ccccc34)C2)c(OC)c1 (stereo not given) -5.48%
COc1ccc(CN2CCN(Cc3c[nH]c4ccccc34)CC2)cc1 30.3%
COc1ccc(Br)cc1CN1CCCCCCC1 11.8%
COc1ccc(S(=O)(=O)N2CCN(Cc3c[nH]c4ccccc34)CC2)cc1 -10.1%
c1ccc(CN2CCN(Cc3c[nH]c4ccccc34)CC2)cc1 8.7%
COc1ccc(Br)cc1CN1CCSCC1 19.9%
COc1ccc(Br)cc1CN1CCCCCC1 25.6%
CCOc1ccc(NC(=O)Nc2c(C)n(C)n(-c3ccccc3)c2=O)cc1 0.15%
O=C(NCc1ccc(F)cc1)C1CCCN(S(=O)(=O)c2ccc(Br)s2)C1 (stereo not given) 5.11%
COc1ccccc1NC(=O)C1=C(C)Nc2nc(-c3cccs3)nn2C1c1cccc(O)c1 (stereo not given) 3.45%
Cc1c(C(=O)OCC(=O)Nc2c(C)n(C)n(-c3ccccc3)c2=O)cccc1[N+](=O)[O-] -3.37%
